Laboratory results: PubChem BioAssay (Tox21)
Where “and” joins values, the source holds several entries; their conditions need not be identical. Identical values can stand only once. Inconclusive results are not listed. Where a call stands in place of a potency, no number is given. Calls of active or inactive are those of the source. Unless noted, calls come from the whole dose curve; as a rule, active = well fitted curve in the direction sought with a large enough effect in the repeat runs; inconclusive = weak or mixed curves; inactive = no such curve, though single readings can be large; an effect the other way counts as inactive or inconclusive.

Columns and labels:
[1] = qHTS assay for small molecule agonists of the p53 signaling pathway (AID 651631; calls by dose curve; note: nearly all actives have a fitted effect of over 15% in size)
Outline: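 Beta-lactamase reporter activity under p53 response elements was quantified in HCT-116 cells by FRET fluorescence, following 16 h incubation with test compounds at 37 °C and 2 h substrate development at room temperature.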

[2] = qHTS assay for small molecules that induce genotoxicity in human embryonic kidney cells expressing luciferase-tagged ATAD5 (AID 651632); note: nearly all actives have a fitted effect of over 15% in size
Outline: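 Cells were seeded at 2,000 per well, dosed with compound, and incubated 16 hr at 37C in 5% CO2. Luciferase activity was then quantified after a 30 min room-temperature incubation with Amplite.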

[3] = qHTS assay for small molecule agonists of the p53 signaling pathway - cell viability (AID 651633; calls by dose curve; note: nearly all actives have a fitted effect of over 30% in size; note: potency is the fitted concentration of half-maximal effect)
Outline: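 p53RE-bla cells, seeded at 4,000 per well and rested 5 h at 37 C/5% CO2, received compounds in DMSO for 16 h at 37 C. CellTiter-Glo was then added, and luminescence was read after 30 min at room temperature to gauge cytotoxicity.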

[4] = qHTS assay for small molecules that induce genotoxicity in human embryonic kidney cells expressing luciferase-tagged ATAD5 - cell viability (AID 651634; calls by dose curve; note: nearly all actives have a fitted effect of over 25% in size)
Outline: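 Cells (HEK293T, luciferase-tagged ATAD5) are seeded at 2,000 per well, dosed with compound or DMSO vehicle, and incubated 15.5 hr at 37C and 5% CO2. CellTiter-Fluor is added for 30 min before fluorescence is measured.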

[5] = qHTS assay for small molecule disruptors of the mitochondrial membrane potential - cell viability (AID 720634; calls by dose curve; note: nearly all actives have a fitted effect of over 20% in size; note: potency is the fitted concentration of half-maximal effect)
Outline: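 Cytotoxicity was measured by ATP quantitation in HepG2 wells that had first been treated with compound for 1 hr and stained with m-MPI dye; CellTiter-Glo incubation was 30 min at room temperature.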

[6] = qHTS assay for small molecule disruptors of the mitochondrial membrane potential (AID 720635); note: potency is the fitted concentration of half-maximal effect
Outline: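 HepG2 cells (2,000/well) attached overnight at 37C, then took compound for 1 hr at 37C, 5% CO2. Mito-MPS dye was added for 30 min; fluorescence was read at 490/535 nm (monomers) and 540/590 nm (aggregates).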

[7] = qHTS assay to test for compound auto fluorescence at 460 nm (blue) in HEK293 cells (AID 720678)
Outline: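 HEK293 cells (2,000 per well, medium with 10% dialyzed FBS) attached for 4-5 hr at 37C, then received compound and stood overnight at 37C, 5% CO2. Blue fluorescence was read at Ex/Em 405/460 nm and expressed relative to triamterene.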

[8] = qHTS assay to test for compound auto fluorescence at 590 nm (red) in HEK293 cells (AID 720679)
Outline: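 HEK293 cells (2,000/well, medium with 10% dialyzed FBS) attached for 4-5 hr at 37C, received 23 nL compound and were incubated overnight at 37C, 5% CO2. Red fluorescence was then read at 540/590nm Ex/Em, referenced to Rose Bengal sodium.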

[9] = qHTS assay to test for compound auto fluorescence at 535 nm (green) in HEK293 cells (AID 720680)
[10] = qHTS assay to test for compound auto fluorescence at 460 nm (blue) in HEK293 cell free culture (AID 720681)
Outline: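 Test compounds were pinned into cell-free culture medium (DMEM with 10% FBS) and fluorescence was read directly at Ex/Em 405/460 nm. Signals were expressed as fluorescence equivalents of triamterene, with DMSO vehicle as control.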

[11] = qHTS assay to test for compound auto fluorescence at 535 nm (green) in HEK293 cell free culture (AID 720682)
Outline: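 Each library compound, or DMSO control, is added by pintool to medium alone, comprising DMEM and 10% FBS. Emission at 535 nm following 485 nm excitation is quantified against fluorescein.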

[12] = qHTS assay to test for compound auto fluorescence at 590 nm (red) in HEK293 cell free culture (AID 720683)
Outline: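 Tox21 10K library compounds were pinned into cell-free DMEM with 10% FBS and fluorescence was read at excitation 540 nm. Activity is expressed as Rose Bengal sodium equivalency.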

[13] = qHTS assay to test for compound auto fluorescence at 590 nm (red) in HepG2 cell free culture (AID 720684)
Outline: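 Ex 540 / Em 590 nm read of compound in cell-free MEM (10% FBS). Rose Bengal sodium reference.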

[14] = qHTS assay to test for compound auto fluorescence at 460 nm (blue) in HepG2 cell free culture (AID 720685)
Outline: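 Cell-free plates of MEM plus 10% FBS received 23 nL compound or DMSO vehicle; blue-channel (405/460 nm) intensity scored against triamterene as reference fluorophore.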

[15] = qHTS assay to test for compound auto fluorescence at 535 nm (green) in HepG2 cell free culture (AID 720686)
[16] = qHTS assay to test for compound auto fluorescence at 460 nm (blue) in HepG2 cells (AID 720687)
Outline: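 Cells (2,000/well in MEM with 10% FBS) attached overnight at 37 C, then were exposed to compound or DMSO for 1 hr at 37 C, 5% CO2. Fluorescence read at Ex/Em 405/460 nm, expressed as triamterene-equivalent signal.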

[17] = target: Glucocorticoid receptor (Homo sapiens) (UniProt P04150); test: qHTS assay to identify small molecule agonists of the glucocorticoid receptor (GR) signaling pathway (AID 720691; active = well fitted activation curve with a large enough effect in the signal ratio in the repeat runs, not every such curve was filed as active; the % refers to the signal ratio; note: potency is the fitted concentration of half-maximal effect)
Outline: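 Steps: seed GR-bla HeLa cells, incubate 4 h at 37 C/5% CO2; pin-transfer DMSO-dissolved compounds; incubate 18 h at 37 C; add LiveBLAzer B/G FRET substrate; after 2 h at room temperature, measure fluorescence.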

[18] = target: Glucocorticoid receptor (Homo sapiens) (UniProt P04150); test: qHTS assay to identify small molecule antagonists of the glucocorticoid receptor (GR) signaling pathway (AID 720692; active = well fitted inhibition curve with a large enough effect in the signal ratio in the repeat runs, not every such curve was filed as active; the % refers to the signal ratio; note: potency is the fitted concentration of half-maximal effect)
Outline: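 Antagonism was scored as loss of dexamethasone-driven (5 nM final) reporter signal in HeLa cells bearing a glucocorticoid response element–beta-lactamase construct, after 18 h compound exposure at 37 C and 2 h FRET substrate loading.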

[19] = qHTS assay to test for compound auto fluorescence at 590 nm (red) in HepG2 cells (AID 720674)
Outline: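 Rose Bengal sodium served as the red fluorophore standard. HepG2 monolayers (overnight attachment, MEM with 10% FBS) were exposed to test compounds for 1 hr at 37 C and read at Ex 540/Em 590 nm.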

[20] = qHTS assay to test for compound auto fluorescence at 535 nm (green) in HepG2 cells (AID 720675)

Chain of Glucocorticoid receptor (Homo sapiens) (P04150 whole entry, looked up): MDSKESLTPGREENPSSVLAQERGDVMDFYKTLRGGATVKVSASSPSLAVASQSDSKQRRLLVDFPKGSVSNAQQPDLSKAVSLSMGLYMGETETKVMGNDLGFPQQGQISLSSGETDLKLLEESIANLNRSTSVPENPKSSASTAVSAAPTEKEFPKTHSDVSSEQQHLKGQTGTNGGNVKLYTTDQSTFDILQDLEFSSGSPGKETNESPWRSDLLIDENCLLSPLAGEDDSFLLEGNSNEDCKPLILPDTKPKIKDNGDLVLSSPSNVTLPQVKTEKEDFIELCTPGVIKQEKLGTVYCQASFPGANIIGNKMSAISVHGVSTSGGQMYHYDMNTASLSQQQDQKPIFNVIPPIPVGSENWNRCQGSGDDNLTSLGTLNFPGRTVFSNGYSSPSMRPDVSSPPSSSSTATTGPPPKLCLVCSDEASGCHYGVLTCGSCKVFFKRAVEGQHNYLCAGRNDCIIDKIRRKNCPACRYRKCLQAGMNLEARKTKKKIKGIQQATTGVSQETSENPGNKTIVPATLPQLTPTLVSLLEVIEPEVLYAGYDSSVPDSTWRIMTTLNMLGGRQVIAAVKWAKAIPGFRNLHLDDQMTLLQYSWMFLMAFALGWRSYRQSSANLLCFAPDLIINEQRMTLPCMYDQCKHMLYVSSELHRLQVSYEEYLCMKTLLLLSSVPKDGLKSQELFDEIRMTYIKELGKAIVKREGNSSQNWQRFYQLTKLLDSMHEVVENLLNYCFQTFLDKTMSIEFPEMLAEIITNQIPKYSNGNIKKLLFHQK

SMILES	Potency [1]	Potency [2]	Potency [3]	Potency [4]	Potency [5]	Potency [6]	outcome [7]	outcome [8]	outcome [9]	outcome [10]	outcome [11]	outcome [12]	outcome [13]	outcome [14]	outcome [15]	outcome [16]	Potency [17]	Potency [18]	outcome [19]	outcome [20]
CCCCN(CCCC)N=O	inactive	inactive	inactive	inactive	inactive	inactive	inactive	inactive	inactive	inactive	inactive	inactive	inactive	inactive	inactive	inactive	inactive	inactive	–	–
CCOC(=O)C(C)OC(=O)c1cc(Oc2ccc(C(F)(F)F)cc2Cl)ccc1[N+](=O)[O-] (centres undefined)	inactive	inactive	inactive	inactive	–	21.6 µM (active) and 61.1 µM (active)	inactive	inactive	inactive	inactive	inactive	inactive	inactive	inactive	inactive	–	inactive	inactive	inactive	inactive
Nc1ccc(-c2ccccc2)cc1	inactive	inactive	inactive	inactive	–	–	inactive	inactive	inactive	inactive	inactive	inactive	inactive	inactive	inactive	–	–	–	inactive	inactive
O=S(=O)(Oc1ccc(Cl)cc1)c1ccc(Cl)cc1	–	inactive	inactive	inactive	inactive	31 µM (active) and 12.2 µM (active)	inactive	inactive	inactive	inactive	inactive	inactive	inactive	inactive	inactive	–	inactive	–	inactive	–
C=CCc1ccc2c(c1)OCO2	inactive	–	inactive	inactive	inactive	–	inactive	inactive	inactive	inactive	inactive	inactive	inactive	inactive	inactive	–	–	–	–	–
CCc1cccc(CC)c1N(COC)C(=O)CCl	–	inactive	inactive	inactive	inactive	–	inactive	inactive	inactive	inactive	inactive	inactive	inactive	inactive	inactive	inactive	inactive	–	inactive	inactive
CC(C)(c1cc(Cl)c(O)c(Cl)c1)c1cc(Cl)c(O)c(Cl)c1	–	inactive	61.1 µM (active)	inactive	inactive	2.43 µM (active) and 2.73 µM (active)	inactive	inactive	inactive	inactive	inactive	inactive	inactive	inactive	inactive	–	inactive	12.3 µM (active) and 6.92 µM (active)	–	inactive
CCCCCCCCC(=O)NCc1ccc(O)c(OC)c1	–	inactive	inactive	inactive	inactive	–	inactive	inactive	inactive	inactive	inactive	inactive	inactive	inactive	inactive	inactive	30.1 µM (active)	–	inactive	inactive
c1ccc(-c2cccc(-c3ccccc3)c2)cc1	inactive	–	inactive	–	–	–	inactive	inactive	inactive	inactive	inactive	inactive	inactive	inactive	inactive	inactive	–	–	inactive	inactive
C[C@]12CCC(=O)C[C@@H]1CC[C@@H]1[C@@H]2CC[C@]2(C)[C@@H](O)CC[C@@H]12	inactive	–	inactive	inactive	–	–	inactive	inactive	inactive	inactive	inactive	inactive	inactive	inactive	inactive	inactive	–	–	–	inactive
CCC(C)(c1ccc(O)cc1)c1ccc(O)cc1	–	inactive	inactive	inactive	inactive	7.69 µM (active) and 9.69 µM (active)	inactive	inactive	inactive	inactive	inactive	inactive	inactive	inactive	inactive	inactive	–	–	–	inactive
Nc1c(Cl)cc([N+](=O)[O-])cc1Cl	–	inactive	inactive	inactive	24.3 µM (active)	24.5 µM (active) and 4.33 µM (active)	inactive	inactive	inactive	inactive	inactive	inactive	inactive	inactive	inactive	inactive	inactive	inactive	inactive	inactive
Cc1cc(C)cc(C)c1	–	inactive	–	inactive	inactive	inactive	inactive	inactive	inactive	inactive	inactive	inactive	inactive	inactive	inactive	–	–	–	inactive	inactive
CCCCCc1cc(O)cc(O)c1	–	inactive	inactive	–	61.1 µM (active)	9.73 µM (active) and 7.7 µM (active)	inactive	inactive	inactive	inactive	inactive	inactive	inactive	inactive	inactive	inactive	–	–	–	inactive
